The target in the assay is T1, Methionyl-tRNA synthetase, putative (Leishmania donovani (strain BPK282A1)) (UniProt E9BF75).
T1 sequence (whole entry): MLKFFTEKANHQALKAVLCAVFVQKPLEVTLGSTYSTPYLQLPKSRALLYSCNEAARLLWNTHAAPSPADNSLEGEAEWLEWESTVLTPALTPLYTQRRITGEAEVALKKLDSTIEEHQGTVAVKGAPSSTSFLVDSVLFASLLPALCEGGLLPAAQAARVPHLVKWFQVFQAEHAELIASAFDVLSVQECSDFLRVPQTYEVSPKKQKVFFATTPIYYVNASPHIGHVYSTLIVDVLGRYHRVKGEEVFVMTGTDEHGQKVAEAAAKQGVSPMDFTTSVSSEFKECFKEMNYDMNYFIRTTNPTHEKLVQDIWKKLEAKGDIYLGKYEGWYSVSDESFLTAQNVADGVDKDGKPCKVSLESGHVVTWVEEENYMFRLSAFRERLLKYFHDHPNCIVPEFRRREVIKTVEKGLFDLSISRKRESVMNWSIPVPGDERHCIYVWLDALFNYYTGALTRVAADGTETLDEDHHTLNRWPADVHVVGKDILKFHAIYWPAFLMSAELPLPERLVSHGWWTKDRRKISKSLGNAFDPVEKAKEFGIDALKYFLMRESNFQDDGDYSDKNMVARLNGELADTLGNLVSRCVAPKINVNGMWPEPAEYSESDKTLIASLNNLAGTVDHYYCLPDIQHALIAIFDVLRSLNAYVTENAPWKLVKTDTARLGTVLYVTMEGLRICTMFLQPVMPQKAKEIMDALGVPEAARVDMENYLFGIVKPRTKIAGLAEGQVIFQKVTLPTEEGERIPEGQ
Briefly: Leishmania donovani Methionine tRNA synthetase (LdMetRS):v7. Dose response assay. It is filed as functional. Further details: conc 80 nM, time 150 minutes.

These results are taken from ChEMBL document CHEMBL3988442, “University of Dundee, Small-Polar-MMV Screening Library” (2021).

As to `O=C(NCC1(O)CCC(F)(F)CC1)c1cc(=O)c2cc(F)cc(O)c2o1`, the PXC50 is < 4 (MAX_EFFECT 4.030710173) and < 4 (MAX_EFFECT 10.04784689).

For the compound `CCOC(=O)c1cnn(-c2nc(C)nc3sc4c(c23)CCC(C)C4)c1N` (stereo not given), the PXC50 is < 4 (MAX_EFFECT 8.465608466) and < 4 (MAX_EFFECT 9.066666667).

On to `COCCNc1nc(-c2cccnc2)nc2sc(C)c(C)c12`, for which the PXC50 is, setting by setting: (BOTTOM 0.74162584, HILLSLOPE 1.235225767, MAX_EFFECT 62.1761658, TOP 100.0) 4.17; (BOTTOM 1.893882354, HILLSLOPE 1.640156685, MAX_EFFECT 57.9787234, TOP 75.89886764) 4.31.

For the compound `CCc1nc(NC(C(=O)O)C(C)C)c2cc(CC)sc2n1` (stereo not given), the PXC50 by setting is: (MAX_EFFECT 9.289617486) < 4; (MAX_EFFECT 12.29946524) < 4.

As to `Cc1nc(N2CCN(c3ncccn3)CC2)c2c3c(sc2n1)CCCC3`, the PXC50 runs as follows: (MAX_EFFECT 19.78609626) < 4; (MAX_EFFECT 20.21857923) < 4.

Turning to `Nc1nc(CSc2ccccn2)nc2sc3c(c12)CCCC3`, the PXC50 (MAX_EFFECT 37.33333333) was < 4 and the PXC50 (MAX_EFFECT 37.56613757) is < 4.

Take `CC(O)c1ccc(Cl)cc1Cl` (stereo not given): the PXC50 (MAX_EFFECT 7.559395248) was < 3 and the PXC50 (MAX_EFFECT 15.39923954) is < 3.

`O=C(NCC1CCCCN1C(=O)c1cccc2ccccc12)c1ccccc1` (stereo not given): the PXC50 (BOTTOM 0.770786067, HILLSLOPE 2.128077678, MAX_EFFECT 96.73659674, TOP 102.5562093) is 4.68 and the PXC50 (BOTTOM 1.426381969, HILLSLOPE 1.713383958, MAX_EFFECT 97.20930233, TOP 108.6916663) was 4.55.

Take `CN(CC1CC1)c1ccc2ccc(C(=O)NC3CCCCC3)cn12`: the PXC50 reads like this: (BOTTOM 1.124026448, HILLSLOPE 1.465093934, MAX_EFFECT 59.86394558, TOP 70.1166241) 4.49; (BOTTOM 5.503846383, HILLSLOPE 1.186903167, MAX_EFFECT 58.31775701, TOP 100.0) 4.05.

With `CN(c1ncnc2c1cnn2C)C1CCCN(c2cccnn2)C1` (stereo not given), the PXC50 (MAX_EFFECT 40.92592593) was < 4 and the PXC50 (MAX_EFFECT 46.94835681) was < 4.

Regarding `Cc1nc(N2CCCC(N)CC2)c2ccsc2n1` (stereo not given), the PXC50 (MAX_EFFECT 0.0) is < 4 and the PXC50 (MAX_EFFECT 3.10880829) is < 4.

As for `FC1(F)CCN(Cc2ccncc2)CC12CCN(c1cccnc1)C2` (stereo not given), the PXC50 is, setting by setting: (MAX_EFFECT 5.981308411) < 4; (MAX_EFFECT -0.453514739) < 4.

Take `Fc1ccc(Nc2nc(-c3ccccn3)cs2)cc1`: the PXC50 is < 4 (MAX_EFFECT 22.79069767) and < 4 (MAX_EFFECT 23.07692308).

On to `COCCNc1nc(-n2nc(C)cc2C)nc2sccc12`, for which the PXC50 was 4.03 (BOTTOM 2.201340626, HILLSLOPE 2.387703954, MAX_EFFECT 53.50877193, TOP 100.0) and < 4 (MAX_EFFECT 36.45833333).

On to `Cc1nc(N2CCC(C(O)CC(C)C)CC2)c2ccsc2n1` (stereo not given), for which the PXC50 (MAX_EFFECT 3.626943005) is < 4 and the PXC50 (MAX_EFFECT 4.255319149) is < 4.

As to `CN1CCN(C(=O)CNC(=O)c2ccc3ccc(N4CCN(S(C)(=O)=O)CC4)n3c2)CC1`, the PXC50 runs as follows: (BOTTOM 0.0904, HILLSLOPE 2.137945772, MAX_EFFECT 50.23923445, TOP 52.555747) 4.83; (BOTTOM 3.391781155, HILLSLOPE 3.900764743, MAX_EFFECT 59.59780622, TOP 59.91227163) 4.76.

In the case of `CC(C)C[C@H]1COc2ccccc2C(c2ccccc2)=N1`, the PXC50 reads like this: (MAX_EFFECT 7.8891258) < 4; (MAX_EFFECT 10.97308489) < 4.

For the compound `Clc1cc(Cl)c2c(c1)NCCC2`, the PXC50 is, setting by setting: (MAX_EFFECT 10.1511879) < 3; (MAX_EFFECT 15.01901141) < 3.

In the case of `COCCNc1nc(CSc2ccccc2)nc2sc(C)c(C)c12`, the PXC50 by setting is: (MAX_EFFECT 27.86885246) < 4; (MAX_EFFECT 28.34224599) < 4.

For `CCc1cc2c(NCc3ccccn3)nc(C)nc2s1`, the PXC50 is < 4 (MAX_EFFECT 3.194103194) and < 4 (MAX_EFFECT 6.030150754).

Take `Cc1nc(N2CCC(C)CC2)c2ccsc2n1`: the PXC50 reads like this: (MAX_EFFECT 9.848484848) < 4; (MAX_EFFECT 11.2244898) < 4.

For the compound `COCCNC(=O)c1ccc2ccc(N(C)CC3CC3)n2c1`, the PXC50 is < 4 (MAX_EFFECT 29.93197279) and < 4 (MAX_EFFECT 41.12149533).

Take `O=c1cc(NCCCNCc2cc(C(F)(F)F)cs2)[nH]c2ccccc12`: the PXC50 reads like this: (BOTTOM -2.424501326, HILLSLOPE 1.220462925, MAX_EFFECT 102.3310023, TOP 102.5192077) 5.71; (BOTTOM -3.989177117, HILLSLOPE 1.235768434, MAX_EFFECT 100.0, TOP 101.1477832) 5.75.

For the compound `CCC(CO)Nc1nc(CSc2ccccc2)nc2sc3c(c12)CCC3` (stereo not given), the PXC50 (MAX_EFFECT 27.86885246) is < 4 and the PXC50 (MAX_EFFECT 29.94652406) is < 4.

For `Cc1nc(NC(Cc2ccccc2)C(=O)O)c2c3c(sc2n1)CCCC3` (stereo not given), the PXC50 reads like this: (MAX_EFFECT 23.07692308) < 4; (MAX_EFFECT 25.24509804) < 4.

On to `CCCN(CCOC)c1nc(C)nc2sccc12`, for which the PXC50 is < 4 (MAX_EFFECT 12.79373368) and < 4 (MAX_EFFECT 15.14360313).

In the case of `Cc1nc(N(C)Cc2cccnc2)c2c(C)c(C)sc2n1`, the PXC50 is, setting by setting: (MAX_EFFECT 19.78609626) < 4; (MAX_EFFECT 20.76502732) < 4.

Regarding `Cc1c(-c2cc(C(F)(F)F)nc(N3CCC(N)CC3)n2)cnn1C`, the PXC50 is < 4 (MAX_EFFECT 7.485604607) and < 4 (MAX_EFFECT 8.133971292).

For `Fc1cccc(OC[C@@H]2CNCCO2)c1Oc1ccc(Cl)cc1`, the PXC50 is < 4 (MAX_EFFECT 6.609808102) and < 4 (MAX_EFFECT 8.902691511).

For the compound `CCOC(=O)c1sc2nc(C)nc(NC3CCCCC3)c2c1C`, the PXC50 reads like this: (MAX_EFFECT 13.06532663) < 4; (MAX_EFFECT 16.95331695) < 4.
